In the library only some 28% were active in any assay of this set; here they are far more common.
CYP2C9 inh: inhibitors of human CYP2C9; inhibition, % at 5 µM; P11712; CYP2C9 Supersomes, luciferin-H conversion, luminescence; hit rate 20% among 96,000;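 active means blocking of liver enzyme CYP2C9 beyond about 50% at 5 µM, limit read from the data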
CYP2C9 act: increases human cytochrome P450 2C9 activity | P11712 | recombinant CYP2C9, luciferin-H conversion, luminescence; hits give high values; factor 1 = untreated enzyme, 0 = blocked | activation factor at 5 µM | hit rate 1.4% among 96,000 | AID 1024;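 active means activation factor of 2 or more for CYP2C9 at a 5 µM dose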;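 further: 0 = sulfaphenazole-blocked wells and 1 = vehicle-only wells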
PTK2B oligo ant: Pyk2 (human) oligomerization antagonism; z-score (the deposit names both 25 µM and 10 µM); AID 1347419; hit rate 0.83% among 99,000; Q14289; Q293 cells, Pyk2 FERM NanoBiT luminescence; hits give low values;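 active means Z-score of -3 or lower, scaled per plate to the spread of control and sample wells; inactive means z-score above -3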;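 further: negative z-score means lost luminescence so less FERM oligomerization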
CYP2C19 activ: increases human CYP2C19 enzyme activity | P33261 | recombinant CYP2C19, luciferin-H EGE luminescence; hits give high values; 0 = fully inhibited enzyme, 1 = untreated enzyme | activation factor at 5 µM | 96,000 tested, under 10 active | AID 1025;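 active means activation factor of at least 2 at 5 µM in the primary screen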;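 further: 0 = wells with 2.5 mM tranylcypromine and 1 = vehicle-only wells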
Target sequence (P33261 whole entry, looked up): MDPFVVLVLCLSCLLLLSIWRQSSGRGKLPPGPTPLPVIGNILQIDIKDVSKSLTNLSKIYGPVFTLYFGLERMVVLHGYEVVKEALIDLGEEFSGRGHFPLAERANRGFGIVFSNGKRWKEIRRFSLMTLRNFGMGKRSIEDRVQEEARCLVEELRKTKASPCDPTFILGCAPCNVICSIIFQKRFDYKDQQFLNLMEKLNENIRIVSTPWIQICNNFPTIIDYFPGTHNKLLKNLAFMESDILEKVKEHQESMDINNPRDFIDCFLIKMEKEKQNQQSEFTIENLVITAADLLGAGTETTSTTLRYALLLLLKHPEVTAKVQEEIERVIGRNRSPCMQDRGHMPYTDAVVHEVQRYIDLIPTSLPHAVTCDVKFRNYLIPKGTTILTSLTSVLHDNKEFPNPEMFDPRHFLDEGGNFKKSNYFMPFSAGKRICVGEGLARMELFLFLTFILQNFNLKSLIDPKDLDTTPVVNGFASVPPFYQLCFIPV
CYP2C19 inh: blocks human cytochrome P450 2C19 | inhibition, % at 5 µM | hit rate 21% among 96,000 | CYP2C19 Supersomes, luciferin-H EGE luminescence, 30 min;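 active means CYP2C19 inhibition above a set limit at 5 µM in the primary screen, cut at about 50% in these data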;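 further: plate controls were negative control wells for no effect and 2.5 mM tranylcypromine positive control for full effect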
Numbers without * were called inactive; . = no result given.

SMILES	CYP2C9 inh	CYP2C9 act	PTK2B oligo ant	CYP2C19 activ	CYP2C19 inh
Clc1ccccc1-c1nnc2sc(CCc3ccccc3)nn12	53*	0.5	-0.81	0.1	88*
CCSc1cc(C2C(C(=O)OC)=C(C)NC3=C2C(=O)CCC3)c(C)o1 (stereo not drawn)	23	0.8	-0.15	0.7	25
Cc1n[nH]c(C)c1Cc1ccc(C(=O)O)cc1	-6	1.1	0.32	1	-4
Cc1nc2ccccc2n1C1CC(=O)N(Cc2ccccc2)C1=O (stereo not drawn)	32	0.7	0.39	0.7	31
Cc1[nH][nH]c(=O)c1C(c1ccc(-c2ccc(Cl)c(Cl)c2)o1)c1c(C)[nH][nH]c1=O	11	0.9	-0.56	0.4	59*
Cc1cc(C)c2c(N=NN(C)C)[nH]nc2n1	-21	1.2	0.93	1.1	-8
O=S(=O)(NC1CCCCCC1)c1ccc(Br)s1	.	.	-1.1	.	.
O=C(NC12CC3CC(CC(C3)C1)C2)N1CCC(O)CC1	4	1	1.4	1	1
Cc1onc(-c2ccccc2)c1C(=O)NCc1ccco1	2	1	-0.13	1	-2
O=c1c2cn[nH]c2[nH]c(=S)n1-c1ccccc1F	.	.	1.8	.	.
O=C(Nc1ccncc1)C1c2ccccc2Oc2ccccc21	98*	0	-1.3	0	97*
CCOCCCNc1ncc2c(n1)CC(c1ccc(C)cc1)CC2=O (stereo not drawn)	59*	0.4	1.8	0.6	41
CCCCCCNS(=O)(=O)c1ccc(OC)c(OC)c1	-135	2.3*	-1.3	0.1	85*
OC(C#CCN1CCOCC1)(c1ccccc1)C1CC1 (stereo not drawn)	-5	1.1	0.74	0.4	57*
Cc1ccc2cc(CN(CCCO)S(=O)(=O)c3cccc4nsnc34)c(=O)[nH]c2c1	100*	0	-0.97	1	1
Cc1ccc(C)c2[nH]c(=O)c(CN(Cc3ccc4c(c3)OCO4)Cc3nnnn3Cc3ccco3)cc12	75*	0.2	1	0.6	38
Clc1ccccc1C1=Nn2c(nnc2-c2ccncc2)SC1	72*	0.3	-1.7	0.4	61*
Cc1ccc2cc(C(c3nnnn3CC3CCCO3)N3CCc4ccccc4C3)c(=O)[nH]c2c1 (stereo not drawn)	71*	0.3	0.92	0.6	42
CCOC(=O)c1nn(-c2cc(C(=O)OC)cc(C(=O)OC)c2)cc1O	-24	1.2	1.9	0.7	34
Cc1ccc(Oc2cc(-n3nc(C)cc3C)ncn2)cc1	.	.	-0.22	.	.
COc1ccc(OCc2nn3c(-c4ccco4)nnc3s2)cc1	59*	0.4	0.08	0.4	57*
Cc1c(C#N)c2ccccc2n1CC(=O)N1CCCc2ccccc21	92*	0.1	-1.2	0.7	32
CC(C)CC(=O)c1c[nH]c(C(=O)NCC2CCCO2)c1 (stereo not drawn)	-17	1.2	0.23	1.1	-12
COC(=O)C(NC(C)=O)(Nc1ccccc1)C(=O)OC	-3	1	-0.22	0.9	5
Cc1cc(Br)c2[nH]c3c(c2c1)CCCC3=O	-35	1.4	-1	0.9	13
SMILES	CYP2C9 inh	CYP2C9 act	PTK2B oligo ant	CYP2C19 activ	CYP2C19 inh
Cc1ccc(Nc2nc(N)nc(CSc3nccn3C)n2)c(C)c1	-7	1.1	-0.48	0.9	8
CCOc1ccc2[nH]c(=O)c(C(c3nnnn3CC3CCCO3)N3CCc4ccccc4C3)cc2c1 (stereo not drawn)	68*	0.3	0.83	0.5	50*
CCOC(=O)C1C(=O)CC(C)(O)C(C(=O)OCC)C1c1ccco1 (stereo not drawn)	-2	1	0.34	0.7	30
CCOC(=O)N1CCN(C(=O)CN(c2ccc(Oc3ccccc3)cc2)S(C)(=O)=O)CC1	86*	0.1	0.79	0.3	70*
Cc1ccc2oc(-c3ccc(NC(=O)c4cccnc4)cc3)nc2c1	63*	0.4	-1.9	0.6	42
CCCC(C)NC(=O)c1ccc(C2SCC(=O)N2Cc2ccco2)cc1 (stereo not drawn)	13	0.9	0.64	0.8	18
CC(=O)Nc1nc(CC(=O)c2ccccc2)cs1	-11	1.1	.	0.3	65*
CC(=O)c1cc(C#N)c(SCc2ccccc2C#N)nc1C	.	.	-1.9	.	.
COc1ccc(-c2cc(C(F)(F)F)nc(SCC(=O)Nc3sc4c(c3C#N)CCC4)n2)cc1	68*	0.3	0.62	0.7	28
CN(C)c1cc(O)c(C(=S)Nc2ccccc2)c(N(C)C)c1	5	0.9	-1.7	0.2	79*
CCc1cc2ccccc2nc1SCC(=O)Nc1cc(OC)c(OC)cc1C(=O)O	.	.	0.52	.	.
Cc1ccc(SC(C)c2nc(-c3cccnc3)no2)cc1 (stereo not drawn)	82*	0.2	0.1	0.3	67*
COC(=O)Cn1c(C(F)(F)F)nc2ccccc21	.	.	0.38	.	.
CCOC(=O)COc1ccc(C2NC(C(=O)O)CS2)cc1 (stereo not drawn)	-1	1	0.73	1	3
CC(=O)c1ccc(S(=O)(=O)N2CCCC2)cc1	60*	0.4	-0.21	0.8	17
CCC(C)(C)C1CCC2(CC1)NC(CO)(CO)CO2 (stereo not drawn)	.	.	-0.32	.	.
Cc1ccc(Cl)cc1N1CCN(C(=O)CCC(=O)O)CC1	-8	1.1	2.7	1.1	-14
COC(=O)CCSCc1cn2cc(Cl)ccc2n1	-1	1	0.28	0.7	31
CCCCOc1ccc(/C=N/NC(=O)c2csc(C)c2C)cc1	60*	0.4	-2	0.3	65*
CCOC(=O)C1C(C)=CC(=O)CC1c1ccco1 (stereo not drawn)	2	1	-0.36	0.7	32
CC(=O)N1c2c(cc(Br)cc2S(=O)(=O)NCc2ccc3c(c2)OCO3)CC1C (stereo not drawn)	-83	1.8	-0.01	0.1	86*
CN1CCN(C(=O)CN(c2cccc(Cl)c2)S(=O)(=O)c2ccccc2)CC1	31	0.7	0.77	0.9	7
O=C(O)CSCC(=O)Nc1ccc(C2CCCCC2)cc1	64*	0.4	-0.41	1	3
CC(C)C(=O)Nc1c(-c2cccs2)c(=O)c2ccccc2n1C	-14	1.1	0.86	1	-1
CCN1CC=C2C(C#N)=C(N)C(C#N)(C#N)C(c3cc(Cl)ccc3Cl)C2C1 (stereo not drawn)	59*	0.4	0.75	0.7	34
SMILES	CYP2C9 inh	CYP2C9 act	PTK2B oligo ant	CYP2C19 activ	CYP2C19 inh
COC(=O)CN(c1cc(OC)ccc1OC)S(=O)(=O)c1ccc(OC)c(OC)c1	63*	0.4	0.05	0	95*
COc1ccc(OCCSc2nnc(-c3ccccc3)n2N)cc1	3	1	0.73	0.8	22
CC(=O)c1c(C)[nH]c(C(=O)COC(=O)CN(C)S(=O)(=O)c2ccc(Cl)cc2)c1C	22	0.8	0.13	0.8	25
COc1cc(-c2cc(N)n(S(=O)(=O)c3ccc(F)cc3)n2)cc(OC)c1OC	82*	0.2	.	0.2	79*
O=C1CC(c2cccnc2)c2cc3c(cc2N1)OCO3 (stereo not drawn)	4	1	.	1	-2
CCC(C)NC(=O)C1CN(S(=O)(=O)c2ccccc2)CCN1S(=O)(=O)c1ccccc1 (stereo not drawn)	23	0.8	-0.4	0.3	66*
O=C(CSc1nc(-c2ccco2)cc(C(F)(F)F)n1)NC1CCCCCCC1	.	.	-0.32	.	.
CCOC(=O)c1cc2occc2n1CCCN1C(=O)c2ccccc2C1=O	87*	0.1	-0.63	0.8	21
